Columns and labels:
Details in all cases: concentration: 1 μM, replicates: in singlicate; n = 1
ACVR1B = tested on: ACVR1B
ACVR1 = tested on: ACVR1
ACVR2A = tested on: ACVR2A
ACVR2B = tested on: ACVR2B
ACVRL1 = tested on: ACVRL1
ADCK3 = tested on: T1, ADCK3
T1 construct: gene CABC1

ADCK4 = tested on: ADCK4
AKT1 = tested on: AKT1
AKT2 = tested on: AKT2
AKT3 = tested on: AKT3
ALK = tested on: ALK
AMPK-alpha1 = tested on: T2, AMPK-alpha1
T2 construct: gene PRKAA1

AMPK-alpha2 = tested on: T3, AMPK-alpha2
T3 construct: gene PRKAA2

ANKK1 = tested on: ANKK1
ARK5 = tested on: T4, ARK5
T4 construct: gene NUAK1

ASK1 = tested on: T5, ASK1
T5 construct: gene MAP3K5

ASK2 = tested on: T6, ASK2
T6 construct: gene MAP3K6

AURKA = tested on: AURKA
AURKB = tested on: AURKB
AURKC = tested on: AURKC
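Note: KINOMEscan kinase panel screen.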

SMILES | %Inh (ACVR1B) [%] | %Inh (ACVR1) [%] | %Inh (ACVR2A) [%] | %Inh (ACVR2B) [%] | %Inh (ACVRL1) [%] | %Inh (ADCK3) [%] | %Inh (ADCK4) [%] | %Inh (AKT1) [%] | %Inh (AKT2) [%] | %Inh (AKT3) [%] | %Inh (ALK) [%] | %Inh (AMPK-alpha1) [%] | %Inh (AMPK-alpha2) [%] | %Inh (ANKK1) [%] | %Inh (ARK5) [%] | %Inh (ASK1) [%] | %Inh (ASK2) [%] | %Inh (AURKA) [%] | %Inh (AURKB) [%] | %Inh (AURKC) [%]
Cc1nnc(-c2ccc3ncn(-c4ccc(S(C)=O)cc4)c3c2)o1 (stereo not shown) | 15 | 0 | 0 | 0 | 9 | 5 | 0 | 0 | 0 | 0 | 6 | 0 | 2 | 0 | 21 | 0 | 0 | 21 | 10 | 5
O=C(Nc1n[nH]c2nc(-c3ccccc3)c(Cl)cc12)C1CC1 [SB-734909] | 7 | 0 | 7 | 8 | 0 | 0 | 0 | 0 | 0 | 0 | 15 | 0 | 10 | 19 | 1 | 0 | 21 | 28 | 33 | 25
COc1cc2ncn(-c3cc(OCCCc4ccccc4)c(C(N)=O)s3)c2cc1OC [GSK205189] | 0 | 0 | 0 | 0 | 0 | 24 | 3 | 0 | 2 | 0 | 0 | 28 | 0 | 0 | 0 | 0 | 0 | 0 | 18 | 45
COc1cc(Nc2nccc(N3CCC(NC(=O)C(C)c4ccc(Cl)cc4)C3)n2)cc(OC)c1OC (stereo not shown) [GSK1379757] | 0 | 4 | 0 | 12 | 0 | 3 | 69 | 0 | 0 | 0 | 22 | 17 | 0 | 17 | 34 | 0 | 0 | 52 | 60 | 72
COc1cc2ncn(-c3cc(OCc4ccc(S(C)(=O)=O)cc4)c(C(N)=O)s3)c2cc1OC [GW869979] | 0 | 51 | 0 | 0 | 4 | 31 | 0 | 0 | 0 | 0 | 26 | 0 | 0 | 20 | 0 | 18 | 37 | 0 | 0 | 0
O=c1cc(N2CCOCC2)nc2n(Cc3ccc(F)c(Cl)c3)ccn12 [GSK2297099] | 0 | 0 | 0 | 0 | 0 | 0 | 11 | 0 | 13 | 0 | 20 | 0 | 19 | 13 | 14 | 2 | 0 | 0 | 0 | 0
COc1cc2ncn(-c3cc(OCc4ccncc4)c(C(N)=O)s3)c2cc1OC [GSK336313] | 0 | 9 | 0 | 0 | 0 | 0 | 20 | 0 | 1 | 0 | 20 | 0 | 0 | 0 | 16 | 6 | 0 | 17 | 0 | 4
Nc1nc(-c2ccccc2F)c(-c2ccnc3ccccc23)s1 [GW560459] | 0 | 6 | 0 | 0 | 0 | 0 | 22 | 0 | 0 | 0 | 31 | 0 | 1 | 16 | 0 | 3 | 0 | 0 | 5 | 17
Cc1nn2c(=O)cc(N3CCOCC3)nc2n1Cc1cccc(Cl)c1Cl [GSK2342769] | 0 | 12 | 0 | 0 | 42 | 10 | 4 | 0 | 14 | 0 | 29 | 0 | 2 | 0 | 20 | 5 | 7 | 0 | 3 | 0
CCCNC(=O)Nc1ccc(Oc2ncnc3ccn(C)c23)cc1 | 13 | 0 | 2 | 0 | 0 | 0 | 0 | 7 | 8 | 0 | 0 | 0 | 12 | 0 | 0 | 0 | 1 | 7 | 60 | 0
CCC(=O)c1c(-c2ccccc2)c2cc(Cl)ccc2c(=O)n1Cc1cc(S(C)(=O)=O)n(CCC(C)(C)O)n1 | 10 | 2 | 0 | 9 | 17 | 27 | 1 | 0 | 14 | 17 | 0 | 19 | 15 | 8 | 10 | 15 | 8 | 16 | 17 | 12

From publication PMC5540273 (PLoS ONE, 2017)
